# Biological target: POLR2B
# Experiment: pooled miR-30 sensor sort-seq; sequence = guide strand
# Conditions: shRNA
# Further: reference of the scale not given here.
row,Sequence,sensor-assay potency score (higher = more potent)
1,TAAAAGATTAGAAATCTTCTGC,0.528
2,TAGTGCAACATTCTGTTCTTGG,0.768
3,AAGATTGCAAACATGAACCTGA,0.822
4,TTTCTCTTTAGTAACACCAGGC,-0.352
5,TTTTCTCTTTAGTAACACCAGG,-1.3
6,TATTATGCAACTGTCTTGGTTT,-0.109
7,TTCTTTTTGTAAAACTTCCTTT,-0.613
8,TATCAAACCATCATCATCCAGC,-0.225
9,TTCTAAAATATCTCTGTCGGAC,-0.797
10,TATATGTGGAACAATAAGCTAC,-0.462
11,TTTTACAAAATTTATATCCTTC,0.417
12,TAGGAACTGATTACAATCCAGC,-0.664

# Biological target: POLR3B
# Experiment: as above
# Conditions: shRNA
row,Sequence,sensor-assay potency score (higher = more potent)
1,TTTCCTTGTAGCAGCATCCAAC,-0.877
2,TTTATTAATTGTGTGTTCGTAC,0.467
3,TATATGAGTCTGTTGCTCCTTT,0.252
4,TTGACAATTATGTAGGGTCTGC,-0.266
5,TTACATTGAAGCTTTCTTCAAC,0.0741
6,TAAATTTTTTGAACAAGTCTTC,-0.054
7,TAGCTCATCACAGCAACTGTTG,-0.674
8,TATCCTTTAGGTCACATCCATC,-1.12
9,TTAAGTACCACATAGGGTCAGC,-0.683
10,TTGGTGTATCGTTTCAACGTAC,-0.297
